# Test results taken from publication PMC4552634, “A New Set of Chemical Starting Points with Plasmodium falciparum Transmission-Blocking Potential for Antimalarial Drug Discovery” (PLoS ONE, 2015).
# About 3,200 (25%) of roughly 13,000 compounds showed an effect of 50% or more. Some of the results follow.
# System: P. falciparum stage V gametocytes
# Parameters: BacTiter-Glo ATP luminescence viability of purified stage V gametocytes in 384-well plates, per cent inhibition versus DMSO
# Conditions: 48 h, 5 µM; inhibitor
row,SMILES,% Inhibition [%]
1,NCc1ccc(Nc2nccc(Nc3ccc(-c4ccccc4)cc3)n2)cc1 [TCMDC-136004],25.82
2,Cc1ccccc1C(O)CNc1ccnc(Nc2cccc(C#N)c2)n1 (stereo not drawn) [TCMDC-136566],9.635
3,COc1cc(OC)c2c(C)cc(NCCCN3CCOCC3)nc2c1 [TCMDC-125775],-9.297
4,CC(C)COc1ccc(Cl)cc1Cc1nc(-c2nc3c(CN4CCN(C)CC4)cccc3[nH]2)cs1 [TCMDC-132173],82.6
5,CC(C)(C)c1ccc(-c2ccccc2CNC(=O)c2cccc(O)c2)cc1 [TCMDC-136181],21.07
6,Cc1[nH]c2ccc(NS(C)(=O)=O)cc2c1C1CCN(CCC2CCN(C(=O)/C=C/c3ccc(Cl)c(Cl)c3)CC2)CC1 [TCMDC-140126],-29.87
7,COc1cc(Cc2cnc3nc(N)nc(N)c3c2C)cc(OC)c1OC [TCMDC-138058],-6.965
8,O=C1O[C@H](c2ccccc2)[C@H](c2ccccc2)N(C(=O)OCc2ccccc2)[C@H]1Cc1ccccc1C1CCCC1 [TCMDC-137303],5.453
9,Oc1cc2c(cc1CN1CCN(Cc3ccc(Cl)s3)CC1)CCC2 [TCMDC-124882],-46.75
10,Fc1ccc(Nc2ccnc3cc(-c4ccc(CN5CCOCC5)o4)ccc23)c(Cl)c1 [TCMDC-138450],-9.806
11,CC(C)(C)c1cc(C(=O)N2CCN(c3nccnc3C#N)CC2)n(Cc2ccccc2)n1 [TCMDC-134141],-3.89
12,COc1ccc2ncc(Cl)c(NCC3(O)CCC(NCc4ccc5c(n4)NC(=O)CS5)CC3)c2n1 (stereo not drawn) [TCMDC-134671],11.29
13,O=C(Nc1ccc(-c2cccc(-c3nc4ccccc4[nH]3)c2)cc1)Nc1ccsc1 [TCMDC-133220],7.696
14,CC(C)c1cccc(OCC2CCN(c3ccc(C(=O)Nc4ccccc4)cn3)CC2)c1 [TCMDC-134261],7.313
15,c1ccc(-c2ccc3c(Nc4ccc5[nH]ccc5c4)ccnc3c2)nc1 [TCMDC-138200],22.33
16,CC(=O)Oc1cc(C)ccc1C1CCN(CCCCNC(=O)c2ccc(NC(=O)c3ccc(Cl)cc3)cc2)CC1 [TCMDC-138630],-17.17
17,Cc1cc(NC(=O)c2coc3cc(F)c(N4CC(C)N(C)C(C)C4)cc23)ccc1-n1ccnc1 (stereo not drawn) [TCMDC-141394],18.23
18,CCCCCCNC(=O)c1nn(CCN2CCC(N3CCCC3)CC2)cc1-c1ccc(Cl)c(Cl)c1 [TCMDC-141907],27.94
19,CCOC(=O)CCCCCNC[C@H](O)c1ccccc1 [TCMDC-131776],-2.137
20,COc1cc(C)nc2ccc(NC(=O)c3cc(C(F)(F)F)cc(C(F)(F)F)c3)cc12 [TCMDC-139381],-62.94
21,Clc1ccc(Cn2nc(Br)nc2Br)c(Cl)c1 [TCMDC-125047],-61.09
22,COc1ccc(CNCc2ccccc2)cc1-c1cccc(S(=O)(=O)NCCN2CCCC2)c1 [TCMDC-132268],57.83

row,SMILES,% Inhibition [%]
1,O=C(Nc1cccc(CN2CCCN(Cc3ccc(O)cc3)CC2)c1)c1ccc(Cl)c(Cl)c1 [TCMDC-141834],-18.14
2,CCC(c1ccccc1)c1nn2c(-c3cccs3)nnc2s1 (stereo not drawn) [TCMDC-123825],7.835
3,Cc1cccc(S(=O)(=O)Nc2cccc(CCN3CCC(N4CCCCC4)CC3)c2)c1 [TCMDC-134087],26.17
4,COc1cccc(C2CCN(CCCCNC(=O)c3ccc(NC(=O)c4ccc(Cl)cc4)cc3)CC2)c1 [TCMDC-138312],21.15
5,CC(C)c1ncc(-c2ccncc2)c(C2CCC(CNC(=O)c3cccnc3)CC2)n1 (stereo not drawn) [TCMDC-124825],14.15
6,O=S(=O)(c1ccc(Oc2ccccc2)cc1)N(CCC(O)(C(F)(F)F)C(F)(F)F)Cc1cccc(O)c1 [TCMDC-133480],74.25
7,CC(=O)N(Cc1ccccc1-c1cccc(CNCc2ccc3c(c2)OCO3)c1)C1CCN(Cc2ccccc2)CC1 [TCMDC-140526],86.49
8,Cn1c(N)c(C(=O)CSc2ncc(-c3ccc(F)cc3)n2Cc2ccccc2)c(=O)n(C)c1=O [TCMDC-125101],12.63
9,O=C(Cn1c(CCc2cccc(F)c2F)nc(=O)c2ccccc21)N(Cc1ccc(-c2ccc(C(F)(F)F)cc2)cc1)C1CCN(C2=NCCS2)CC1 [TCMDC-136537],107.4
10,Cc1cc(=O)c(-c2ccc(S(=O)(=O)c3ccc(Cl)cc3)cc2)c(C)[nH]1 [TCMDC-137417],53.38
11,Cc1ccc(NC(=O)C(C)Sc2n[nH]c(-c3ccccc3Br)n2)cc1 (stereo not drawn) [TCMDC-125166],75.62
12,COc1ccc(NC(=O)c2ccc3cc4ccccc4cc3c2)cc1N1CCN(C)CC1 [TCMDC-138983],82.38
13,COc1ccc(CN2CCCN(Cc3cccc(NC(=O)c4cc5ccccc5s4)c3)CC2)cc1 [TCMDC-141867],-63.54
14,Cc1c(Cl)ccc2c(C(=O)Nc3ccncc3)cc(-c3cccnc3)nc12 [TCMDC-125224],6.226
15,Cc1ccc2[nH]c(C)c(Br)c(=O)c2c1 [TCMDC-124347],65.99
16,CCCCCCCCNCc1c(O)ccc2ccccc12 [TCMDC-137606],26.15
17,CC(C)(C)c1ccc2nc(-c3ccc(/C=C/C(=O)NCc4cccc(C(F)(F)F)c4)cc3)[nH]c2c1 [TCMDC-140458],-22.76
18,O=C(CCCCCNC(=O)c1ccc(O)c(-c2ccc(Cl)c(Cl)c2)c1)NCCN1CCCC1 [TCMDC-140826],-20.01
19,O=C(N[C@@H](Cc1ccccc1)C(=O)NC1CCCc2ccccc21)c1ccc(O)c(-c2ccc(Cl)c(Cl)c2)c1 (stereo partly drawn) [TCMDC-140868],35.62
20,CC(CCCCC(=O)Nc1ccc(C(F)(F)F)cc1)NCC(O)c1cccc(Cl)c1 (stereo not drawn) [TCMDC-131538],28.83
21,COc1ccc2nccc([C@@H](O)CN3CCC(NCc4cc5cccc6c5n(c4=O)CCC6)CC3)c2c1 [TCMDC-140735],-18.38
22,O=C(Nc1cccc(-c2cccc(-c3nc4ccc(C(F)(F)F)cc4[nH]3)c2)c1)c1cccnc1 [TCMDC-136925],-23.9

row,SMILES,% Inhibition [%]
1,O=C(CN(c1cccc(C(F)(F)F)c1)S(=O)(=O)c1ccc(Cl)cc1)NCCC(c1ccccc1)c1ccccc1 [TCMDC-136712],5.637
2,CCN(CC)CCN(Cc1ccc(-c2ccc(C(F)(F)F)cc2)cc1)C(=O)Cn1c(CCC2CCCCC2)nc(=O)c2ccccc21 [TCMDC-141056],47.99
3,NC(=O)C1CCN(Cc2ccc(-c3ccc(-c4nc5cc(F)ccc5[nH]4)cc3)cc2)CC1.O=C(O)C(F)(F)F [TCMDC-132693],4.411
4,O=C(Nc1ccc2nc3n(c(=O)c2c1)CCCCC3)C(=O)N1CCN(c2ccc(F)cc2)CC1 [TCMDC-125293],-18.55
5,Cc1cccc2[nH]c(-c3cccc(-c4cccc(NC(=O)Nc5ccccc5)c4)c3)nc12 [TCMDC-133152],-23.55
6,Cc1cccc2nc(-c3ccc(-c4ccc(CNCCCN5CCCC5=O)cc4)cc3)[nH]c12.O=C(O)C(F)(F)F [TCMDC-132763],3.748
7,Cc1ccc(NC(=O)NC2CCN(CCCCCNC(=O)/C=C/c3ccc(Cl)c(Cl)c3)CC2)cc1C [TCMDC-135708],-56.47
8,COc1cc(CCNCC(O)c2ccc([N+](=O)[O-])c(OCc3ccccc3)c2)cc(OC)c1OC (stereo not drawn) [TCMDC-132008],19.76
9,COc1ccc2ncc(F)c(CCN3CC(O)C(CNCc4ccccc4)C3)c2n1 (stereo not drawn) [TCMDC-136498],50.66
10,O=C(/C=C/c1cc(C(F)(F)F)ccc1F)N1CCC(CN2CCC(c3c[nH]c4ccccc34)CC2)CC1 [TCMDC-139857],-24.43
11,COc1ccc2nc(C)cc(NN=Cc3cc(C)ccc3O)c2c1 [TCMDC-124232],86.79
12,COc1ccc(-c2cc3ncnc(N4CCN(CCN5CCCC5)CC4)c3s2)cc1 [TCMDC-125055],-2.838
13,CCn1c(Sc2ccc(C#N)c([N+](=O)[O-])c2)nnc1-c1cc(OC)cc(OC)c1 [TCMDC-135587],21.42
14,CN1CC(c2ccccc2)c2cc(O)c(CN3CCCCC3)cc2CC1Cc1ccccc1 (stereo not drawn) [TCMDC-131902],-4.593
15,O=C(n1c(-c2cc3ccccc3n2C(=O)C(F)(F)F)cc2ccccc21)C(F)(F)F [TCMDC-131570],0.2533
16,O=C(C=Cc1ccc(Cl)c(Cl)c1)NCCCCCN1CCC(CCNC(=O)/C=C/c2ccccc2)CC1 [TCMDC-139566],81.69
17,O=C(CN1CCCCC1)Nc1ccc(Nc2nccc(NCC(O)c3ccccc3)n2)cc1 (stereo not drawn) [TCMDC-136469],-6.593
18,CCCCOc1cc(OC)c2ccccc2c1CCNCCCCNCCc1c(OCCCC)cc(OC)c2ccccc12 [TCMDC-137845],110.3
19,Cc1ccc(N/C(N)=N/c2ncccc2OCc2c(F)cccc2Cl)cc1 [TCMDC-138944],83.96
20,Oc1ccccc1CN1CCC(CCOC(c2ccccc2)c2ccc(Cl)cc2)CC1 (stereo not drawn) [TCMDC-136039],23.64
21,CC[C@H](C)CNC(=O)c1cncc(-c2ccc(CNCCCc3ccccc3)cc2)c1 [TCMDC-134246],-1.463
22,Cc1noc(C)c1CN1CCCN(c2ccc3c(c2)CCN(Cc2ccc(-c4ncc[nH]4)cc2)CC3)CC1 [TCMDC-136548],-0.683
